In publication PMC8159961, “Exploring protein hotspots by optimized fragment pharmacophores” (Nature Communications, 2021):

Biological target: thrombin (human, UniProt P00734)
Experiment: primary screen, binary call; higher = more effect of the substance
Parameters: screenings were carried out in duplicate in one independent experiment
Settings: 200 µM; call rule not given here
Method: Protease inhibitory assays were performed in transparent microtiter plates in a final volume of 200 µL with the use of chromogenic substrates. The reaction rates in the absence and in the presence of the inhibitor were measured; screenings were carried out in duplicate in one independent experiment and Ki values were determined in triplicate in two independent experiments.

Thrombin, active:
O=C(O)C1CCN(c2ncccn2)CC1 1
CC(=O)c1sc(-c2ccc(O)cc2)nc1C 1
CC1CCc2sc(C(=O)O)cc2C1 (stereo not shown) 1
O=C(O)c1cnc(-c2ccccc2)s1 1

Thrombin, inactive:
O=C(O)c1cccc(Nc2ncccn2)c1 0
c1ccc(Nc2nncs2)cc1 0
Oc1ccc(-n2cncn2)cc1 0
O=C(NC1CC1)c1ccccc1O 0
Cn1c(N)nc2ccccc21 0
C1=C[C@H]2O[C@@H]1c1ccccc12 0
O=C1CC(CSc2ccc(Cl)cc2)=NN1 0
Cc1ccc(C)n1Cc1ccccc1Cl 0
COc1ccccc1N1CCNCC1 0
Oc1ccc(C2CCNCC2)cc1 0
O=C(c1ccccc1)N1CCC(CO)CC1 0
c1ccc2c(N3CCNCC3)ccnc2c1 0
O=c1[nH]ncc2c1oc1ccccc12 0
O=C1NC(=O)C2(CCc3ccccc32)N1 (stereo not shown) 0
CCc1nccn1CC(=O)O 0
O=C(O)C1CCCN(C(=O)N2CCCC2)C1 (stereo not shown) 0
O=C(O)c1ccc(CN2CCOCC2)cc1 0
O=C1CCN(c2ccncc2)CC1 0
O=C1CNCCN1c1ccccc1 0
Oc1nnc(-c2ccccc2)o1 0
NC1CCc2ccccc21 (stereo not shown) 0
Fc1ccc(CC2CCCNC2)cc1 (stereo not shown) 0
O=C(CN1CCCC1)c1ccccc1Cl 0
O=c1ccc2c([nH]1)CCCC2 0
CC(=O)c1ccc2c(c1)CNCC2 0
COc1ccccc1C1CCNCC1 0
Cn1c(CO)nc2ccccc21 0
c1ccc2oc(C3CCCNC3)nc2c1 (stereo not shown) 0
c1cnc2c(c1)NCCC2 0
CC1(C)OC(=O)c2cc(Br)c(O)cc2O1 0
Clc1ccc2nnnn2n1 0
N#CC1CCS(=O)(=O)C1 (stereo not shown) 0
O=C1CCC(=O)N(c2ccccc2)N1 0
CCc1ccc(NC2=NCCCS2)cc1 0
O=C(c1ccccc1F)N1CCNCC1 0
CN(C)c1cc(CN)ccn1 0
